Compound activity deposited in PubChem BioAssay by National Center for Advancing Translational Sciences (NCATS).
This is a sample that favours compounds with a hit; in the whole collection about 7.3% have one here.
Tau fibril FP: tau fibrillization inhibition (FP); Potency, µM (highest dose often 57.7 µM), actives largely listed as inhibitors; P10636; K18 P301L tau heparin fibrillization, Alexa594 FP, 6 h; 280,000 tested, 0.39% active; further: nearly all actives have a fitted effect of over 55% in size
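Human K18 P301L fragment (15 uM unlabeled plus 0.24 uM Alexa 594-labeled) in 100 mM sodium acetate pH 7 with compound, aggregation induced by 20 uM heparin for 6 hr at 37 C. ThT (30 uM) added for 1 hr, then Alexa 594 FP read.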
Tau fluor cs: counter-screen for tau fibril formation inhibitors. 280,000 tested, 0.93% active. AID 1463. tau K18 P301L Alexa594 fluorescence, heparin fibrillization. Potency, µM (highest dose often 57.7 µM); further: nearly all actives have a fitted effect of over 55% in size
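Human K18 P301L tau (15 uM unlabeled plus 0.24 uM Alexa 594-labeled, final) in 100 mM sodium acetate pH 7 was mixed with compound and 20 uM heparin and incubated 6 hr at 37 C.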
Tau fibril ThT: blocks human tau fibril formation measured by thioflavin T. 270,000 tested, 2.1% active. Potency, µM (highest dose often 57.4 µM), most hits filed as inhibitors. P10636. recombinant tau K18 P301L (four-repeat tau fragment), heparin-induced fibrillization, ThT fluorescence; further: nearly all actives have a fitted effect of over 55% in size
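Heparin-induced (20 uM) aggregation of recombinant human K18 P301L tau, 15 uM unlabeled with 0.24 uM labeled, pH 7 acetate buffer, 6 hr at 37 C with compound. Fibrils quantified by 30 uM ThT fluorescence after 1 hr ambient incubation.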
RORgamma inh: blocks mouse ROR gamma transcriptional activity; P51450; Drosophila S2 Gal4-RORgamma UAS-luciferase reporter, 20 h; Potency, µM (series often up to 53.6 µM), hits mostly inhibitors; 310,000 tested, 5.4% active; AID 2551; further: nearly all actives have a fitted effect of over 60% in size
Target sequence (P51450 whole entry, looked up, the tested form may be a part): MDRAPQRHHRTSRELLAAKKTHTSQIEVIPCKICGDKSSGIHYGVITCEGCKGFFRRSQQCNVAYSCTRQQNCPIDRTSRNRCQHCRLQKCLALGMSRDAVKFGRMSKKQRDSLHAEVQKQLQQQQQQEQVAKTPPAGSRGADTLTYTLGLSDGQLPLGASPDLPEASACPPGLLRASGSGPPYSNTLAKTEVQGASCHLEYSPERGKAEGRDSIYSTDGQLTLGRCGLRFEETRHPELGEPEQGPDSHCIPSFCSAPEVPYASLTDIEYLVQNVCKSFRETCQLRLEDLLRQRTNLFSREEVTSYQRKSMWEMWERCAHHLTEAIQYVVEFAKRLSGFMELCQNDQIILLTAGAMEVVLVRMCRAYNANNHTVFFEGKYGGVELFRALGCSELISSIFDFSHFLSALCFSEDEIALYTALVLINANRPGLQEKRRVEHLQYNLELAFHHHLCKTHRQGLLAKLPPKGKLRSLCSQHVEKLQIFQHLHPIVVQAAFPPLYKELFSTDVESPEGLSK
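Luminescence from a UAS-regulated Photinus luciferase reporter in stably transfected Drosophila Schneider cells is measured; decreased signal marks ROR gamma inhibition. Fusion expression is induced by 700 uM copper sulfate for 20 hr.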
Gal4-VP16 FLuc: counter-screen for ROR gamma inhibitors: Gal4-VP16 reporter | Drosophila S2 Gal4-VP16 UAS-luciferase, luminescence, 20 h | Potency, µM (doses to about 53.6 µM), hits mostly inhibitors | 310,000 tested, 3.5% active | AID 2546;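 further: Gal4-VP16 expression switched on by copper sulfate through the metallothionein promoter; nearly all actives have a fitted effect of over 50% in size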
Numbers stand for hits; i = inactive; ? = inconclusive; nt = no result given; [ ] = dose if it differs, or a comment. The call rests on the fitted dose curve; in most records, active means well fitted curve in the direction sought with a large enough effect; inconclusive means small, poorly fitted or top-dose-only effect, or another doubt; inactive means no such curve, though single readings can be large; an effect the other way counts as inactive or inconclusive.

SMILES | Tau fibril FP | Tau fluor cs | Tau fibril ThT | RORgamma inh | Gal4-VP16 FLuc
Oc1[nH]c2ccccc2c1C=Nc1ccc2c(c1)OCCO2 | i | ? | 11.2µM | i | ?
O=C(c1cnc2cc(-c3ccccc3)nn2c1)c1cc([N+](=O)[O-])ccc1O | i | i | ? | nt | nt
COC(=O)N1C(C2CC2)=Cc2ccccc2C1CC(C)=O (centres undefined) | i | i | i | i | i
Cc1ccc(/C=C2\C(=N)N3N=C(CC(=O)N4CCOCC4)SC3=NC2=O)o1 | nt | nt | nt | i | i
CC(C)Cn1c(=S)[nH]c2ccccc2c1=O | i | i | i | 1.1µM | 4.5µM
O=C(Cc1ccc(Cl)cc1)c1c(O)cc(O)cc1O | i | 16µM[quencher] | ? | ? | i
Cc1cccc(C=Nc2ccc3c(c2)oc2ccccc23)c1O | i | i | i | i | i
COc1ccccc1N1C(=S)N=C(Nc2c(C)cccc2C)C12CCCC2 | i | i | i | 7.9µM | ?
O=C(N=Nc1ccc(NOC(=O)c2ccccc2Br)cc1)c1ccccc1O | ? | ? | 10µM | ? | ?
COc1cc(/C=N/NC(N)=O)cc(Br)c1OCc1ccc(C)cc1 | i | i | ? | i | i
COC(=O)CN1C(=O)N/C(=C/c2ccc(C)o2)C1=O | ? | i | ? | ? | ?
CCN(CC)C(=S)Nc1ccc(OC(F)F)cc1 | i | i | i | i | i
O=C(CCCCCNC(=S)Nc1ccc(Cl)cc1)C[N+](=O)[O-] | i | i | i | i | i
COC(=O)/C=C/C(=O)Nc1cccnc1 | i | i | i | 11µM | i
O=C(O)c1cccc(NC(=S)N/N=C/c2ccccc2OCc2cccc(Br)c2)c1 | i | i | ? | 11µM | i
Cc1n[nH]c(=S)n1/N=C/c1ccccc1OCc1ccc(Cl)cc1 | i | i | i | 4.5µM | ?
COC(=O)c1ccc(COc2ccccc2/C=N/Nc2cccc(C(=O)O)c2)cc1 | i | i | i | i | i
CCOc1ccc(C(=O)Nc2ccccc2N2CCN(C(=O)c3ccccc3)CC2)cc1[N+](=O)[O-] | nt | nt | nt | i | i
CC(C)(C)c1ccc(C(=O)C2CCCN(C(=O)c3ccccn3)C2)cc1 (centres undefined) | nt | nt | nt | i | 14µM
CCCn1cc(S(=O)(=O)c2ccc(OC)cc2)c(=O)c2cc(OCC)ccc21 | nt | nt | nt | i | i
CC(C)COC(=O)Cc1c(O)c2ccccc2[nH]c1=O | i | i | i | i | i
O=C(c1cccc(F)c1)N(Cc1nc2ccccc2c(=O)[nH]1)C1CCCC1 | i | i | i | 6.3µM | ?
O=[N+]([O-])c1cc([N+](=O)[O-])c(Oc2ccc(Cl)c3cccnc23)cc1NN1CCCCC1 | nt | nt | nt | 6.3µM | ?
COC(=O)Cn1c(CN2CCc3ccccc3C2)nc2c1c(=O)n(C)c(=O)n2C | i | i | i | i | 5.62µM
CC1=CN2C(=N)/C(=C/c3ccc(C)o3)C(=O)N=C2S1 | i | i | ? | 1.4µM | 10µM
SMILES | Tau fibril FP | Tau fluor cs | Tau fibril ThT | RORgamma inh | Gal4-VP16 FLuc
O=C(N/N=C/c1ccc(-c2ccccc2Cl)o1)c1ccccc1 | i | ? | ? | 3.5µM | 7.9µM
CSc1nsc(SCC(=O)NCc2ccc(C)cc2)n1 | nt | nt | nt | i | i
O=c1c2cc(N3CCOCC3)ccc2[nH]c(=S)n1Cc1cccc(Cl)c1 | i | i | i | 3.55µM | 5.62µM
Cc1ccc(S(=O)(=O)Cc2cc(F)c([N+](=O)[O-])cc2[N+](=O)[O-])cc1 | nt | nt | nt | i | 6.3µM
CSc1ccc(C2C(C(=O)c3ccco3)=C(O)C(=O)N2c2nnc(SC)s2)cc1 (centres undefined) | nt | nt | nt | i | i
CC(=O)OCCCNc1cc(SCc2ccco2)c2nonc2c1[N+](=O)[O-] | ? | 7.08µM[quencher] | 7.94µM | ? | ?
CCCCCCc1cc2cc(S(=O)(=O)c3ccc(Cl)cc3)c(=O)oc2cc1O | i | i | i | ? | 20µM
O=C(Nc1cccc2ccccc12)c1ccc([N+](=O)[O-])s1 | i | ? | ? | i | ?
CC(C)c1ccc(NC(=S)N2CCN(C)CC2)cc1 | nt | nt | nt | i | i
O=C1N/C(=C/c2ccc(N3CCOCC3)o2)C(=O)N1c1ccccc1 | i | i | ? | 5.62µM | 1.58µM
COc1ccccc1-c1cc(C(F)(F)F)nc(S(=O)(=O)CCCC(=O)NC(C)C)n1 | i | i | i | 4.5µM | 7.1µM
Cc1noc(C)c1C(=O)N1CCC2(CCCN(C(c3ccccc3)c3ccccc3)C2)CC1 | nt | nt | nt | ? | i
Cc1ccc2oc3c(c(=O)c2c1)C(c1cccc(O)c1)N(Cc1ccccc1Cl)C3=O (centres undefined) | ? | i | i | nt | nt
COc1ccc(/C=N/NC(=O)CC(=O)NCCc2ccccc2)cc1OC | i | i | i | i | i
COc1ccc(CCC(=O)NNC(=S)Nc2cccc(C(C)=O)c2)cc1 | i | i | i | i | i
